GLP1R cytotox: cytotoxicity in counter-screen for GLP-1R inverse agonists. HEK293 cAMP-luciferase reporter cells, luminescence, 24 h. Potency, µM (top dose mostly 38.3 µM), without a hit: top-dose activity change, negative = inhibition, hits mostly inhibitors. hit rate 0.13% among 410,000. AID 624418;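 further: loss of luciferase light is scored as toxicity; on the % scale 0 is the no-effect control and ±100 the full control effect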
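To flag toxic compounds, the library was rerun on cells for 24 hr at 37 deg C and 5% CO2. Viability-linked luminescence was captured 12 min after adding luciferase detection reagent.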
GLP1R inv ag: acts as inverse agonist at human GLP-1 receptor; P43220; HEK293 GLP-1R CRE-luciferase, luminescence, 24 h; GLP-1R form is constitutively active; Potency, µM (doses to about 38.3 µM), inactives show at the highest dose activity change, negative = inhibition, usual class: inhibitors; hit rate 1.6% among 410,000; AID 624417; further: on the % scale 0 is the no-effect control and ±100 the full control effect; nearly all actives have a fitted effect of over 55% in size
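Inverse agonism was detected as reduced cAMP-driven luciferase luminescence after 24 h compound treatment. The cells were HEK293 clones expressing constitutively active human GLP-1R with the reporter. Reporter-only and GPR119 cell lines served as counterscreen controls.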
GLP-1R agonist: GLP-1 receptor (human) agonism; P43220; HEK293 GLP-1R CRE-luciferase, luminescence, 4-6 h; cells express a hypersensitive GLP-1R form; Potency, µM (series often up to 45.6 µM), for the others: top-dose activation, most hits filed as activators; hit rate 0.007% among 380,000; further: % of control where 0% means no effect
ClpP mod: qHTS Assay for Activators of ClpP. ATP-dependent Clp protease proteolytic subunit (Bacillus subtilis (strain 168)), P80244. purified B. subtilis ClpP, FRET peptide cleavage, 20 min. Potency, µM (top dose mostly 57.5 µM), without a hit: top-dose activity change, negative = active. hit rate 1.9% among 340,000. AID 651965, 2013; active means well fitted falling curve with a large enough effect; inconclusive means small, poorly fitted or top-dose-only effect; inactive means no such curve, though single readings can be large or run the other way; further: the source files actives as falling curves though it sought activators and does not explain the sign; nearly all actives have a fitted effect of over 65% in size
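Buffer: 100 mM Tris/HCl pH8, 100 mM KCl, 0.05% low protease BSA, 2.5% glycerol, 0.01% Tween-20. ClpP 10 microg/mL final; 20 min RT; delta FRET normalized to ADEP and DMSO controls.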
* = called active by the depositor; ? = inconclusive; . = not tested or not shown; ! = not active in a repeat. Sampled rows, rich in hits. Any-hit rate of the full collection: about 3.2%. Unless noted, the call rests on the fitted dose curve; in most records, active means well fitted curve in the direction sought with a large enough effect; inconclusive means small, poorly fitted or top-dose-only effect, or another doubt; inactive means no such curve, though single readings can be large; an effect the other way counts as inactive or inconclusive. Potency means the concentration at half of the fitted maximal effect.

SMILES	GLP1R cytotox	GLP1R inv ag	GLP-1R agonist	ClpP mod
Cc1ccc(NC(=O)COc2coc(CN3CCN(Cc4ccccc4)CC3)cc2=O)cc1	15%	7%	1%	28µM*
CNCc1nc(-c2ccc[nH]2)c2cc(Cl)ccc2n1	.	.	.	-12%
O=C(Nc1cccnc1)c1cc2c(ccc3ccccc32)o1	-22%	0%	0%	25µM*
Cc1cc2oc(=O)c(CC(=O)O)c(C)c2c2occ(-c3ccc(F)cc3)c12	2%	?	.	28µM*
Oc1ccccc1/C=N/NC(=S)NC1CC2C=CC1C2 (stereo not drawn)	0%	7.9µM*	?	.
COC(=O)c1c(NC(=O)c2ccccc2N(C)S(=O)(=O)c2ccccc2)sc2c1CCCC2	1%	-3%	16%	?
Clc1nnc(N/N=C/c2ccccc2)c2ccccc12	?	?	23%	-2%
O=C(Nc1ccc(C(=O)N2CCC(O)(c3ccc(Cl)c(C(F)(F)F)c3)CC2)cc1)c1ccc(Br)o1	-1%	10µM*	-3%	-1%
CCC(=O)Nc1nnc(-c2cccs2)s1	4%	34%	2%	.
Brc1ccc(-c2nc3ccc(Br)cn3c2Cc2ccccc2)cc1	-6%	-20%	6%	-8%
Clc1nnc2ccc(-c3ccccc3)nn12	3%	50%	30%	25µM*
CC1Cc2ccccc2N1C(=O)c1ccc(F)c(S(=O)(=O)N2CCOCC2)c1 (stereo not drawn)	0%	-22%	1%	28µM*
O=C(CCS(=O)(=O)c1nc(-c2cccs2)cc(C(F)(F)F)n1)Nc1ccc(Br)cc1	?	?	.	32µM*
COc1ccc(S(=O)(=O)N2CCCCC2)cc1NC(=O)c1ccco1	1%	17%	-2%	16µM*
CC(Sc1ccc(Cl)cc1)C(=O)NCC(c1ccco1)N1CCCCC1 (stereo not drawn)	-4%	11µM*	-5%	-5%
Cc1cccc(S(=O)(=O)c2c(N)n(-c3ccccc3)c3nc4ccccc4nc23)c1	3%	8%	16%	14µM*
O=[N+]([O-])c1cc(C(F)(F)F)cc([N+](=O)[O-])c1NCCNC(=S)Nc1ccc(Cl)c(Cl)c1	?	8.9µM*	-1%	.
CCc1ccc2[nH]cc(S(=O)(=O)c3ccc(C(C)C)cc3)c(=O)c2c1	-6%	-6%	.	1%
CC1CCCN(Cc2c(O)ccc3c(=O)c(Oc4ccccc4Cl)c(C(F)(F)F)oc23)C1 (stereo not drawn)	0%	-10%	.	-3%
O=C(NC(=S)N1CCc2ccccc21)c1ccccc1	4µM*	?	-14%	1%
CCCCN1C(=O)C(O)(c2ccccc2)c2cc(Br)ccc21 (stereo not drawn)	-5%	13µM*	15%	0%
COC(=O)C1=CN(C2CC2)C=C(C(=O)OC)C1c1ccc(C(F)(F)F)cc1	50%	?	7%	.
CCNC(=O)C1(C)CCCN(Cc2ccc(Oc3ccccc3)cc2)C1 (stereo not drawn)	-3%	10µM*	1%	0%
O=C(NCc1ccccc1)c1onc(CSc2ccccc2)c1C(=O)NCC1CC1	0%	3.5µM*	-4%	1%
COc1ccc(-c2nc(C(=O)NCC3CCCO3)cc3c2[nH]c2ccccc23)cc1 (stereo not drawn)	?	10µM*	-5%	5%
SMILES	GLP1R cytotox	GLP1R inv ag	GLP-1R agonist	ClpP mod
O=C(NCCC1=CCCCC1)C1CCCN(S(=O)(=O)c2cccc3cccnc23)C1 (stereo not drawn)	?	7.9µM*	1%	3%
CN1CCN(c2nc(C#N)cc(-c3ccccc3)n2)CC1	-13%	13µM*	0%	-4%
O=C1c2ccccc2C(=O)N1CSc1nnc(Nc2ccccc2F)s1	2%	0%	10%	28µM*
CCCN(Cc1ccccc1)C(=S)Nc1ccc(SC(F)F)cc1	?	10µM*	10%	.
COc1ccc(-c2nc3c(C#N)c[nH]n3c2NC2CCCCC2)c(OC)c1	0%	?	.	-2%
Cc1cc(C)c2nc(N3CCC(C(=O)NCCCN4CCCCC4)CC3)sc2c1	?	3.2µM*	-20%	-1%
COc1ccc(S(=O)(=O)c2c(N)n(Cc3ccco3)c3nc4ccccc4nc23)cc1	41%	49%	3%	16µM*
COC(=O)CC1(C(=O)OC)Oc2ccc(Br)cc2C(=O)N1c1cc(Cl)c(Cl)cc1Cl (stereo not drawn)	2%	7.1µM*	-5%	1%
CCNC(=O)C1(C)CCN(Cc2cccc(Oc3ccccc3)c2)C1 (stereo not drawn)	2%	-5%	19%	-1%
CCc1ccc(-n2c(=O)c3c4c(sc3n(CC(=O)c3ccc(Cl)cc3)c2=O)CCC4)cc1	16%	-1%	-1%	2%
CN1CCOC(c2ccccc2)c2ccccc2C1 (stereo not drawn)	3%	-14%	19%	-1%
Nc1ncnc(Sc2ncccn2)c1[N+](=O)[O-]	11µM*	?	-5%	2%
O=c1c2c3c(sc2nc(NCCO)n1-c1ccccc1)CCCC3	-1%	?	-4%	2%
COC(=O)C1=C(C)N=C2SC(C#N)=C(N)N2C1c1ccc(OCc2ccccc2)cc1 (stereo not drawn)	142%	5µM*	-17%	0%
CC(CN(C)C)CN1c2ccccc2Sc2ccc(C(F)(F)F)cc21 (stereo not drawn)	.	.	-4%	.
CC(=O)N1CCCc2cc(S(=O)(=O)N3CCCC(C(=O)Nc4ccc(C)c(C)c4)C3)ccc21 (stereo not drawn)	1%	6%	.	-3%
COc1ccc(NC(=O)CSc2nccn2-c2ccccc2)cc1	-7%	10%	12%	-3%
CC1(C)CC(=O)c2cc(-c3nc(-c4ccc(F)cc4)cs3)c(=O)[nH]c2C1	10%	6%	.	-10%
O=C(NCCc1ccc(Cl)cc1)c1nc(-c2cccc(F)c2)n2c1CCCCC2	-1%	?	.	-11%
Cc1ccc(NC(=O)Cn2c(/C=C/c3ccccc3)nc3ccccc32)cc1C	0%	10%	-5%	28µM*
COc1ccc(-c2ccccc2[C@H]2[C@@H]3C=CC[C@@H](C)[C@@H]3C(=O)N2Cc2ccccc2)cc1	-8%	8.9µM*	1%	-1%
Cc1ccc(N(Cc2cccs2)C(=O)c2ccccc2Cl)cc1	4%	?	.	-1%
N#Cc1nc(-c2ccco2)oc1N1CCOCC1	-14%	0%	-3%	-11%
O=C1C=C(c2ccccc2)C(O)(c2ccccc2)C1 (stereo not drawn)	0%	-10%	4%	1%
C=C1/C(=C\C=C2/CCC[C@@]3(C)[C@@H]([C@H](C)OCCC(C)(C)O)CC[C@@H]23)C[C@@H](O)C[C@@H]1O	.	.	1%	.
SMILES	GLP1R cytotox	GLP1R inv ag	GLP-1R agonist	ClpP mod
COc1cccc(CNC(=O)CCCN2C(=O)CSc3c2c(C)nn3-c2ccccc2)c1OC	2%	-1%	.	0%
c1ccc(CCNc2ncnc3ccccc23)cc1	-1%	?	-5%	-5%
COc1ccc(/C=C/c2nnc(NC(C)=O)s2)cc1	?	?	3%	.
c1ccc(C2CNCCc3ccccc32)cc1 (stereo not drawn)	5%	?	12%	1%
COc1ccc(CN2C(=O)CSCC2=O)cc1OC	1%	5%	-6%	-2%
O=C(CC1NCCNC1=O)Nc1cccc(F)c1 (stereo not drawn)	6%	8%	0%	0%

From PubChem
